In ChEMBL document CHEMBL4513216, “Probing the Open Global Health Chemical Diversity Library for Multistage-Active Starting Points for Next-Generation Antimalarials” (ACS Infect Dis, 2020):
About 8,600 (12%) of roughly 69,000 compounds showed an effect of 50% or more. For the sample, strong results were picked, then their nearest neighbours and some compounds at random.

Test system: Plasmodium berghei
Assay: Screen against P. berghei liver stage (PbLuc), transformed with Luciferase, at 10uM
Type: functional, HepG2
Settings: tested at 10 uM

| Structure (SMILES) | INHIBITION |
| --- | --- |
| CN1N=C(C(=O)N2CCCC(n3cccn3)C2)CCC1=O (stereo not given) | 11.9% |
| Cc1c(C(=O)NCC(C)C)nnn1-c1cccc2c1CCN(C)C2 | 56.1% |
| O=C(O)[C@@H]1CN(C(=O)CN2CCCCCC2)C[C@H]1c1ccccc1 | -6.21% |
| COCCC(=O)NCC(O)c1c(F)cccc1F (stereo not given) | -2.92% |
| O=C(NCCc1nnc[nH]1)Nc1cccc(SC(F)F)c1 | 51.7% |
| Cc1nc(CCN2CCC(Oc3ccccc3F)CC2)c(C)s1 | 82.4% |
| COc1cccc(CN(C)c2ncc(C(N)=O)cc2Cl)c1 | 26.9% |
| COc1ccc(C(=O)Nc2cccc(C(N)=O)c2)c(OC)n1 | -26.1% |
| Cc1cccc(NC(=O)Cn2nc3ccccn3c2=O)c1C | -7.35% |
| CCc1ccc(C(=O)N2CCCN(Cc3nccn3CC)CC2)s1 | 8.47% |
| CC(C)N1CCCCC1c1nc(N(C)C)ncc1I (stereo not given) | -9.51% |
| COc1ccc(-c2cnc3n2CCNC32CCN(S(C)(=O)=O)CC2)cc1 | 57.1% |
| O=C1CCc2cc(-c3csc(CCN4CCOC4=O)n3)ccc2N1 | -26.6% |
| Cc1sc(Br)cc1S(=O)(=O)NCCN | 45% |
| O=C(Cc1ccc(F)cc1Cl)N[C@@H]1CCNC[C@H]1O | 4.59% |
| Cc1nc(C2CCCN(C(=O)C3=NN(C(C)C)C(=O)CC3)C2)no1 (stereo not given) | 58.3% |
| O[C@@]1(CNCC2(Cn3cccn3)CC2)CCCN2CCCC[C@@H]21 | 1.56% |
| O=S(=O)(NCc1cccnc1OC1CCCC1)N1CCCCC1 | 21.9% |
| Cn1nccc1C(=O)NC(C)(C)c1noc(C(C)(C)C)n1 | 12.7% |
| CC(=O)NCCNC(=O)N(C)Cc1ccc2c(c1)OCCO2 | 56.6% |
| CC(C)COc1cncc(NCCc2nnc3ccccn23)n1 | 55.4% |
| O=C(CNc1cc(-c2ccccc2)nc2ccnn12)NC1CC1 | -35% |
| CNC(=O)NC(=O)C(C)N(C)CCCc1cc(-c2ccccc2)no1 (stereo not given) | -14.18% |
| O=C1[C@@H]2CN(c3ncnc4sccc34)C[C@]2(C(=O)O)CN1CC1CC1 | 29.2% |
| O=C(C1=CCCC1)N1CCC[C@]2(C[C@@H](Oc3ncccc3F)CO2)C1 | 23.5% |
| OC1CCCN(Cc2c(-c3ccco3)[nH]c3ncccc23)C1 (stereo not given) | 35.3% |
| O=C([C@H]1C[C@H]2CN(c3ncc(F)cn3)C[C@@H]1O2)N1CCOCC1 | 17.7% |
| O=C(CC1CC1)N[C@@H]1CN(Cc2ccoc2)C[C@@H]2CCCO[C@@H]21 | 3.25% |

| Structure (SMILES) | INHIBITION |
| --- | --- |
| CC(C)n1cc(CN2CCCN(C(=O)CN3CCCC3=O)CC2)cn1 | 33.7% |
| CN(C)CCNC(=O)c1ccc2c(-c3nccs3)noc2c1 | -33% |
| CNc1cc2c(nn1)CCN(C(=O)c1ccc(-n3cccn3)nc1)C2 | 35.7% |
| O=C(CCN1CCCC1c1cccc2c1OCCO2)N1CCCCC1 (stereo not given) | 40.6% |
| O=C(c1ccc(S(=O)(=O)NCC(F)F)cc1)N1C[C@H]2CNC[C@H]2C1 | 69.3% |
| Cc1cnn(C2CN(CC(=O)NCCc3cccs3)C2)c1 | 45.7% |
| Cn1cc(CC2CC(=O)N(Cc3ccc(OC(F)F)cc3)C2=O)cn1 (stereo not given) | 16.6% |
| Cc1cc(C)cc(C(=O)N2CCCN(CC(N)=O)CC2)c1 | 0.348% |
| CN1CCN(Cc2noc(CC3CCc4ccccc43)n2)CC1 (stereo not given) | 42.1% |
| Cn1nc2c(cc1=O)CN(c1ncnc3sccc13)CC2 | 42.3% |
| O=C(Cc1ccsc1)N1C[C@@H]2CN(Cc3ccoc3)CCO[C@@H]2C1 | 16.5% |
| O=C(O)c1ccccc1-n1cnc(CN2CCCCCC2)c1 | 14.6% |
| Cn1cc(C(=O)Nc2ccc(CC(=O)NCC(F)(F)F)cc2)nn1 | 50.5% |
| CC(C)O[C@H]1CN(Cc2cnc3c(-c4ccccc4)cnn3c2)C[C@@H]1O | 8.74% |
| CC(C)C(=O)N1CCN(Cc2cnn(C)c2)CC2(CC(=O)N(C)C2)C1 (stereo not given) | -10.3% |
| N#Cc1ccc(CNCCn2cccn2)c(F)c1 | 20.74% |
| CC(C)NC(=O)NC(C)c1nc(-c2ccccc2)cs1 (stereo not given) | 15.7% |
| CNc1cc(CCNC(=O)CC(C)C)nc(-c2ccccn2)n1 | -27.4% |
| NC(=O)c1cccc(NC(=O)CSc2ccc3c(c2)CCC3)c1 | 40.6% |
| CN(C)C(=O)[C@H]1CO[C@H]2CCN(c3ncc(F)cn3)C[C@H]2C1 | 34.2% |
| CC(C)n1nc2c(cc1=O)CN(c1nc3ccccc3s1)CC2 | 35% |
| Cc1cc(-c2cccc3c2CCNC3)cnc1-n1cnnc1 | 26.4% |
| CCc1nc(CC(=O)N2CCn3c(C)nnc3C2)cs1 | 27.45% |
| O=c1cc(N2CCCCC2)cnn1Cc1noc(C2CCCO2)n1 (stereo not given) | -27.1% |
| Cc1cc(NC(=O)CCN2CCCC2Cn2cncn2)no1 (stereo not given) | 56.3% |
| Cc1cnc(N2Cc3cnn(Cc4ccc(F)cc4)c3C2)nc1N(C)C | 77.6% |
| Cn1cc(CN2C[C@@H]3OCCN(c4ncccn4)[C@@H]3C2)cn1 | 83.5% |
